Laboratory results reported in PubChem BioAssay (NCI).
Compounds without any hit were thinned out: in the full panel of roughly 83,000, 20% have a hit.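 The test compound was applied at a single concentration to cells in 96-well plates for 48 hours, and percent growth was recorded.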 Values without a mark were called inactive. The source made the active and inactive calls. The calls were made as follows: active = growth percent below 10; inactive = the rest.

Assays:
Test in all cases: NCI-60 one-dose screen, 48 h (100 = growth as untreated, 0 = no growth, -100 = all killed)
Settings in all cases: 10 µM unless noted
[1] = test system: EKVX NSCLC
[2] = test system: SN12C renal
[3] = test system: UO-31 renal
[4] = test system: TK-10 renal
[5] = test system: ACHN renal
[6] = test system: CAKI-1 renal
[7] = test system: A498 renal
[8] = test system: CCRF-CEM leukemia
[9] = test system: MOLT-4 leukemia
[10] = test system: SR leukemia

Structure (SMILES)	growth [1]	growth [2]	growth [3]	growth [4]	growth [5]	growth [6]	growth [7]	growth [8]	growth [9]	growth [10]
COc1ccc(-c2nn(-c3ccccc3)cc2/C=C2\SC(=S)N(CCc3ccc(O)cc3)C2=O)cc1	84.6%	81.9%	60%	94.2%	87.5%	51.2%	62.6%	76.5%	68.3%	75.8%
CCCC[N+](CCCC)=c1ccc2nc3c(C)cc(N(CC)CC)cc3sc-2c1	4.13% (active)	-3.26% (active)	0.703% (active)	3.75% (active)	-34.1% (active)	-2.5% (active)	-5.54% (active)	-15.7% (active)	-20.1% (active)	-18.2% (active)
CCOC(=O)C(C(C)=O)c1nc2sc3cc(Cl)ccc3n2c(=N)c1C#N (stereo not given)	73.6%	85.9%	76.1%	157%	109%	91.6%	101%	163%	44.9%	60.3%
Cc1cc(O)c2c(c1)C[C@H]1[C@@H]3CC[C@H]4CC(=O)CC[C@]4(C)[C@H]3CC(=O)[C@]21C	49.8%	81.3%	113%	92.5%	94.7%	83.9%	103%	58.8%	53.7%	59.2%
COc1ccccc1[C@H]1c2[nH]c3ccccc3c2C[C@H]2C(=O)N(CCCCCCC(=O)NO)CC(=O)N12	74.7%	56.9%	44.7%	48.2%	35.1%	55.5%	31.9%	5.22% (active)	11%	19.3%
COc1cc(/C=C2\COc3ccc(O)cc3C2=O)cc(OC)c1	94.8%	21.7%	63.1%	93.6%	48.9%	68.4%	101%	-0.953% (active)	31.3%	3.36% (active)
COc1ccc(-c2cc(C(=O)Nc3nc4cc(C)c(C)cc4s3)nc3cc(-c4ccccc4)nn23)cc1OC	107%	107%	103%	125%	106%	91.3%	129%	84.2%	98.7%	62.8%
CCCCCCCCCCSc1ncnc2nc[nH]c12	51.4%	59.8%	48.5%	82%	63.9%	69.4%	61.4%	57.9%	72.5%	82.6%
Cc1nnc(Nc2ccc(NC(=O)Nc3ccc(Cl)cc3)cc2)c2ccccc12	44.2%	60.1%	51.2%	51.7%	58.8%	33.9%	35.4%	11%	9.76% (active)	-3.51% (active)
COc1cc2c(cc1OC)C1CCN3C(=O)CCC3N1CC2 (stereo not given)	114%	109%	99.7%	104%	102%	115%	104%	102%		95.8%
COc1cccc2c1C(=O)c1c(O)c3c(c(O)c1C2=O)C[C@@](O)(/C(C)=N/NC(=O)c1cccc([N+](=O)[O-])c1)C[C@@H]3OC1CC(N)C(O)C(C)O1 (stereo not given in full)	-6.35% (active)	-9.27% (active)	-17% (active)	-33.8% (active)	-62.6% (active)	-47.4% (active)	-58.6% (active)		-39% (active)	
C[N+]1(CCC[N+]2(C)C[C@@H]3[C@H](C2)[C@@H]2C=C[C@H]3C2)CCOCC1 (stereo not given in full)	118%	101%	73.9%	113%	90.9%	101%	103%	110%		110%
COc1cc(C2NC(c3ccc(Cl)cc3)C(C)/C(=N/NC(N)=S)C2C)cc(OC)c1OC (stereo not given)	107%	94.7%	76.7%	103%	93.2%	51.1%	129%	89.8%		98.6%
O=C1C2C3C=CC(O3)C2C(=O)N1Nc1ccccc1 (stereo not given)	101%	107%	101%	103%	103%	93.5%	68.1%	96.1%	101%	126%
